Screens as filed in PubChem.
DAX1 inh-1 – inhibitors of DAX1 repression of SF-1 activated StAR promoter | HEK293T StAR-luciferase reporter, SF-1/DAX-1 repression relief | inhibition, % at 6.8 µM | 1.1% of 370,000 active | AID 652010;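 active means inhibition above the mean over all tested compounds plus 3 SD, cut at about 3.6% in these data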;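 further: higher inhibition means more luminescence from relief of DAX-1 repression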
ssDAF-12 act – activates DAF-12 receptor from parasite S. stercoralis; HEK293 ssDAF-12/GRIP1 lit1-tk-luc reporter, luminescence; % of 3 µM dafachronic acid response; activation, % at 6.8 µM; 1% of 370,000 active; AID 652126;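 active means activation above the mean over all tested compounds plus 3 SD, cut at about 0.9% in these data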
hgDAF12 agonist – hgDAF-12 agonism, primary luciferase screen | 1.8% of 370,000 active | activation, % at 6.8 µM | HEK293 GAL4-hgDAF12 UAS-luciferase reporter, agonist luminescence; normalized to butyrate control;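 active means activation above a cutoff set at the mean of all screened compounds plus 3 SD, cut at about 10% in these data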
hcDAF-12 act – activates DAF-12 receptor from parasite H. contortus. HEK293 hcDAF-12 lit1-tk-luc reporter, luminescence; 0% DMSO, 100% Δ7-dafachronic acid. activation, % at 6.8 µM. 1.4% of 370,000 active. AID 652067;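 active means activation above the mean of all tested compounds plus 3 SD, cut at about 5.5% in these data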
DAX1 inh-2 – inhibitors of human orphan nuclear receptor DAX1 (NR0B1); HEK293 Gal4-DAX1 luciferase reporter, luminescence; inhibition, % at 6.75 µM; P51843; 0.99% of 340,000 active; AID 504766;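 active means inhibition above the mean over all tested compounds plus 3 SD, cut at about 4.2% in these data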;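 further: inhibition shows as a rise in luminescence from relieved DAX1 repression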
hgDAF12 ag – confirmation of H. glycines DAF-12 agonists | shares compounds with hgDAF12 agonist | HEK293 GAL4-hgDAF12 luciferase reporter, agonist mode; percent of butyrate response | activation, % at 6.8 µM | 80% of 3,300 active;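 active means mean activation over triplicate wells above the hit cutoff derived from the earlier primary screen, cut at about 11% in these data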
LXRb DAF12 ctr – LXR-beta agonism as DAF-12 counter-screen; 3,300 tested, under 10 active; shares compounds with hgDAF12 agonist; activation, % at 6.8 µM; AID 743051; HEK293 Gal4-LXR luciferase reporter, 24 h;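 active means mean activation of the triplicate above a set limit carried over from the primary screen, none filed active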
Target sequence (P55055 whole entry, looked up, the tested form may be a part): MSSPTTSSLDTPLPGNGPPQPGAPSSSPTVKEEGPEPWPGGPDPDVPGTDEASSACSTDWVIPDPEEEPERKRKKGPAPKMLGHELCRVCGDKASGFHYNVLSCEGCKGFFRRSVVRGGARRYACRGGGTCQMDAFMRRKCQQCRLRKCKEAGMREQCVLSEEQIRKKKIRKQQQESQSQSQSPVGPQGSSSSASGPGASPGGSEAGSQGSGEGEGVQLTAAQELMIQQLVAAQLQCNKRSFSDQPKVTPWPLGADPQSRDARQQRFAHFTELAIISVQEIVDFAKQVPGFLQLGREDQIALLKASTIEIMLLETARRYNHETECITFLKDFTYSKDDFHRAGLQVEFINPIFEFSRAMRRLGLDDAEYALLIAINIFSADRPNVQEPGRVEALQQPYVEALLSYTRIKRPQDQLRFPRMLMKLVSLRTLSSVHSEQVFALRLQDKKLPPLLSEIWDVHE
Numbers stand for hits; . = inactive; / = not tested or not shown. An excerpt weighted towards active compounds, which were near 4.1% of everything screened.

SMILES	DAX1 inh-1	ssDAF-12 act	hgDAF12 agonist	hcDAF-12 act	DAX1 inh-2	hgDAF12 ag	LXRb DAF12 ctr
O=c1cc(-c2ccccc2)oc2cc(O)ccc12	4.5	.	14.9	.	.	11.9	.
O=c1[nH]c(/C=C/c2ccccc2Cl)nc2ccccc12	.	.	14	.	.	21	.
Cc1ccc2nc(NC(=O)c3ccc(Br)o3)sc2c1	.	.	14.7	6.3	.	17.2	.
Cc1cnc(NC(=O)C2CCCO2)s1 (configuration not stated)	.	.	14.6	.	.	.	.
CCCC[C@@H]1CC2=C(C(=O)OC(C)(C)O2)[C@H](c2ccc(C(C)C)cc2)O1	.	.	.	.	/	/	/
CNc1cccc(-c2cccc(O)c2)n1	.	.	17.3	.	/	.	.
O=C(CSc1ncccn1)NCc1ccc(Cl)cc1	.	.	.	.	.	/	/
CN(NC(=O)C(=O)NCc1ccco1)C(=O)NC1CCCCC1	.	.	.	.	/	/	/
CC(=O)c1ccc(NC(=S)NCCc2cccc(Cl)c2)cc1	.	.	17.1	.	.	12.0	.
Cc1ccc(C(=O)NCC(=O)NC2CCC(C)CC2)s1 (configuration not stated)	.	.	.	.	.	/	/
Nc1ccc2oc(-c3cccc4ccccc34)nc2c1	.	.	.	.	.	/	/
Cc1cc(N2CCN(C(=O)Oc3ccc(-c4ccccc4)cn3)CC2)c2ccccc2n1	.	.	.	.	/	/	/
CCCCc1cc(=O)oc2cc(C)cc(OCC(=O)Nc3ccccn3)c12	.	.	15	.	.	.	.
Cc1c(C(=O)NCc2ccccc2C(F)(F)F)sc(=O)n1Cc1ccc(S(=O)(=O)N(C)C)cc1	.	.	.	.	/	/	/
Cc1ccc(NC(=O)c2ccc3ncsc3c2)cc1S(=O)(=O)N(C)C	.	.	19.5	.	/	13.9	.
O=C(Nc1ncc([N+](=O)[O-])s1)c1cccc([N+](=O)[O-])c1	.	.	14	5.9	4.6	.	.
CCCCc1ccc2nc(NC(=O)c3ccco3)sc2c1	/	.	22.5	.	/	19.4	.
O=C(Nc1ccccc1)c1cc2ccccc2c(=O)s1	.	.	18.0	.	.	14.5	.
CCOc1cc(/C=N/NC(=O)N/N=C/c2ccc(O)c(OCC)c2)ccc1O	.	1.1	14	.	/	16	.
Cc1cc(Cl)n2ncc(-c3ccccc3)c2n1	.	.	.	.	.	/	/
CC(C)=CC(=O)Nc1ccc(Br)cc1	.	.	16	.	.	15	.
COC(=O)[C@]12C[C@H](CC(=O)N3CCC(c4ccccc4)CC3)C(=O)N(Cc3ccccc3)C1=C[C@H](COCc1ccccc1)O[C@@H]2C	.	.	.	.	/	/	/
O=C(N/N=C/C1CC=CCC1)c1ccc(Cl)cc1O (configuration not stated)	.	1.1	16	.	.	.	.
CCCC1CCC(c2ccc(OCC)cc2)=CC1=O (configuration not stated)	.	.	14	.	.	16	.
O=C(Nc1nc2c(s1)C(=O)CCC2)c1ccccc1	.	.	15.5	.	.	16.7	.
SMILES	DAX1 inh-1	ssDAF-12 act	hgDAF12 agonist	hcDAF-12 act	DAX1 inh-2	hgDAF12 ag	LXRb DAF12 ctr
O=c1c(-c2ccccc2)nc2ccccc2n1C(c1ccccc1)c1nc2ccccc2[nH]1 (configuration not stated)	.	.	.	.	/	/	/
Cc1nc(C)c(-c2csc(Nc3cccc(O)c3)n2)s1	.	.	22.6	.	.	13.5	.
O=[N+]([O-])c1ccc(Nc2ccc(Cl)cc2)nc1	.	.	.	.	/	/	/
Cc1c(P(=O)(c2ccccc2)c2ccccc2)c2ccccc2n1C	.	.	.	.	/	/	/
CCC(C)C(CO)NCCCn1cnc(C(=O)Nc2ccc(C)c(C)c2)n1 (configuration not stated)	.	.	.	.	.	/	/
O=C(C1CC(c2ccccc2O)=NO1)N1CCCC1 (configuration not stated)	.	.	14	.	.	.	.
Cc1ccccc1C(=O)NC1CCN(Cc2nnnn2CCc2ccccc2)CC1	.	.	.	.	.	/	/
COc1cccc(C(=O)N[C@H](C(=O)N2CCC[C@H]2C(=O)NCc2ccccc2)c2ccccc2)c1	.	.	.	.	/	/	/
Cn1ccc2cc(OCc3ccccc3)ccc21	4.2	1.4	22.1	.	.	15.1	.
